Where “and” joins values, the source holds several entries; their conditions need not be identical. Identical values can stand only once. Records with an inconclusive call do not appear. More than one record can exist for a structure, and the calls need not agree. Calls of active or inactive are those of the source. How the source made its calls: active means hit-call score of the fitted dose curve at least 0.9, where 1 is the maximum; inconclusive means response in the unintended direction; inactive means score below 0.9.
What was measured:
[1] = ATG_XTT_Cytotoxicity: Cytotoxicity Assessment in the Attagene TRANS-FACTORIAL HepG2 Assay (AID 2283584);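 on AC50: cells exposed to compound for 24 h before reading; active means loss of viability signal versus DMSO baseline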
Outline: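 HepG2 human liver cells, transiently transfected with multiple GAL4-UAS reporter units, were dosed and read at 24 h by XTT as cell number. Loss of signal was fitted relative to DMSO negative control baseline.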

[2] = TOX21_p53_BLA_p2_viability: Viability Assessment in the Tox21 HCT-116 p53 Agonism Beta-lactamase Assay, Phase 2 (AID 2283591);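 further: compound exposure lasted 16 h at 37 °C; actives lower the ATP signal meaning cytotoxicity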
Outline: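 HCT116 p53-bla cells, 4000/well, dosed after 5 h plating (217-fold dilution of DMSO stocks) and incubated 16 h at 37C. Viability taken as cellular ATP by CellTiter-Glo luminescence after 30 min RT; signal loss marks cytotoxicity.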

[3] = target: Cellular tumor antigen p53 (Homo sapiens) (UniProt P04637); assay: TOX21_p53_BLA_p2_ratio: Tox21 HCT-116 p53 Agonism Beta-lactamase Assay, Ratio, Phase 2 (AID 2283592)
Outline: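 Ratio endpoint: beta-lactamase cleavage of CCF4-AM, blue (460 nm) over green (530 nm). HCT116 reporter line; 16 h treatment, 37C; substrate 2 h RT.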

[4] = TOX21_p53_BLA_p3_viability: Viability Assessment in the Tox21 HCT-116 p53 Agonism Beta-lactamase Assay, Phase 3 (AID 2283593);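 further: cells exposed to compound for 16 h before reading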
Outline: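 HCT116 cells, 4000/well, dosed 5 h after plating by pin transfer (217-fold dilution from DMSO stock) and incubated 16 h at 37C, 5% CO2. Viability read as ATP luminescence with CellTiter-Glo after 30 min at room temperature.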

[5] = target: Cellular tumor antigen p53 (Homo sapiens) (UniProt P04637); assay: TOX21_p53_BLA_p3_ratio: Tox21 HCT-116 p53 Agonism Beta-lactamase Assay, Ratio, Phase 3 (AID 2283596)
Outline: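 Cells were seeded at 4000/well, rested 5 h at 37C, then dosed with DMSO compound solutions (217-fold dilution) for 16 h. CCF4-AM substrate was loaded for 2 h at room temperature, and the 460/530 nm emission ratio was fitted for gain of signal versus DMSO.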

[6] = TOX21_p53_BLA_p4_viability: Viability Assessment in the Tox21 HCT-116 p53 Agonism Beta-lactamase Assay, Phase 4 (AID 2283597);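 further: hits lower the luminescence signal meaning cytotoxicity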
Outline: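 Cytotoxicity was inferred from loss of CellTiter-Glo luminescence. HCT116 cells had been dosed with compounds after 5 h plating, incubated 16 h at 37C and 5% CO2, and exposed to the CCF4-AM substrate for 2 h.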

[7] = target: Cellular tumor antigen p53 (Homo sapiens) (UniProt P04637); assay: TOX21_p53_BLA_p5_ratio: Tox21 HCT-116 p53 Agonism Beta-lactamase Assay, Ratio, Phase 5 (AID 2283599)
Outline: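 HCT-116 p53-bla cells (4000/well) plated 5 h, dosed with compound (217-fold DMSO dilution) for 16 h at 37 C; CCF4-AM substrate 2 h at room temperature. Activity is the 460/530 nm emission ratio (405 nm excitation), fitted in gain-of-signal direction versus DMSO.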

[8] = TOX21_p53_BLA_p5_viability: Viability Assessment in the Tox21 HCT-116 p53 Agonism Beta-lactamase Assay, Phase 5 (AID 2283600)
Outline: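 Luciferase-coupled ATP quantitation of cells treated for 16 h (37C, 5% CO2) with test chemicals delivered in DMSO via a 217-fold dilution; 4000 cells/well; reagent incubated 30 min at room temperature before luminescence reading.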

[9] = target: Cellular tumor antigen p53 (Homo sapiens) (UniProt P04637); assay: TOX21_p53_BLA_p4_ratio: Tox21 HCT-116 p53 Agonism Beta-lactamase Assay, Ratio, Phase 4 (AID 2283601)
Outline: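 HCT-116 p53 beta-lactamase reporter cells (4000/well) preincubated 5 h, then compound (217-fold dilution of DMSO stock) for 16 h at 37C. CCF4-AM substrate added 2 h at room temperature; 460/530 nm emission ratio fitted upward versus DMSO.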

Measured: AC50

Sequence of Cellular tumor antigen p53 (Homo sapiens) (P04637 whole entry, looked up): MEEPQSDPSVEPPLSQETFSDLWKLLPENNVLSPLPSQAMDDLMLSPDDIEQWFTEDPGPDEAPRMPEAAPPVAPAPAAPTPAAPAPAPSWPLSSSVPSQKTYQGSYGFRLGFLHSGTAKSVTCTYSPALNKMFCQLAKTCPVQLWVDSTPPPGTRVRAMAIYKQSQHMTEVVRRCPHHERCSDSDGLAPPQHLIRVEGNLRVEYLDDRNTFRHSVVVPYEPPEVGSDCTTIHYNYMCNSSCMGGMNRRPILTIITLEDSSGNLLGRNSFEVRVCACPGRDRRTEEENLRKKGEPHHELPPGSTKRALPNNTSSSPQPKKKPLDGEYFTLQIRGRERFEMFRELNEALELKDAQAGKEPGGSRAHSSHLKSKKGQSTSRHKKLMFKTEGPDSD

O=c1oc2ccccc2c(O)c1C(CC(O)c1ccc(-c2ccc(Br)cc2)cc1)c1ccccc1 (stereo unspecified)
inactive: [1] | [2] | [3] | [4] | [6] | [8]
active: [2] 6.09 µM | [4] 15.2 µM | [5] 43.4 µM and 22.3 µM | [6] 10.4 µM | [7] 27.2 µM and 14.3 µM | [8] 19.3 µM

O=c1[nH]c2ccccc2n1C1CCN(CCCC(c2ccc(F)cc2)c2ccc(F)cc2)CC1
inactive: [3]
active: [1] 18.1 µM | [2] 13.8 µM and 30.1 µM | [3] 39.4 µM | [4] 67.5 µM and 35.3 µM | [5] 83.6 µM and 43.4 µM | [6] 14.6 µM and 11.3 µM | [7] 84.6 µM and 43.2 µM | [8] 75.5 µM and 31.9 µM

Cc1cc(Cl)ccc1OCCCC(=O)O
inactive: all assays above

O=C(Nc1ccc(Br)cc1)c1cc(Br)cc(Br)c1O
inactive: [1] | [2] | [8]
active: [2] 0.391 µM | [3] 1.15 µM and 272 nM and 3.12 µM | [4] 1.12 µM and 641 nM and 1.79 µM | [5] 255 nM and 198 nM and 1.8 µM | [6] 1.33 µM and 417 nM and 2.76 µM | [7] 1.11 µM and 782 nM and 7.78 µM | [8] 9.14 µM

C=CCN=C=S
inactive: all assays above

CCOC(=O)Cc1ccccc1
inactive: [1]

CCCCOC(C)=O
inactive: [1] | [2] | [3] | [4] | [5]

CC(C)[C@@H](Nc1ccc(C(F)(F)F)cc1Cl)C(=O)OC(C#N)c1cccc(Oc2ccccc2)c1 (stereo partly specified)
not listed: [9]
inactive: all other assays above

CCOP(=O)(OCC)OC(=CCl)c1ccc(Cl)cc1Cl
inactive: all assays above

O=C(NC(=O)c1c(F)cccc1F)Nc1cc(Cl)c(Oc2ncc(C(F)(F)F)cc2Cl)c(Cl)c1
active: [3] 6.18 µM | [6] 4.06 µM | [7] 13.7 µM | [9] 15.6 µM
inactive: all other assays above

COP(=S)(OC)Oc1cc(Cl)c(I)cc1Cl
active: [1] 157 µM | [3] 73.9 µM | [5] 75.1 µM | [9] 87.3 µM
inactive: all other assays above

COC(=O)c1cc(Oc2ccc(Cl)cc2Cl)ccc1[N+](=O)[O-]
not listed: [9]
inactive: all other assays above

CN(C)c1ccc(N=O)cc1
inactive: [1] | [3] | [5] | [9]
active: [2] 70.1 µM and 70.5 µM | [3] 75.7 µM | [4] 88.2 µM and 80.8 µM | [6] 70.4 µM and 69.5 µM | [7] 83.8 µM and 86.6 µM | [8] 74.2 µM and 79.4 µM | [9] 86.9 µM

O=[N+]([O-])c1c2ccccc2cc2ccccc12
not listed: [9]
inactive: all other assays above

C=CC(=O)[O][Sn]([CH2]CCC)([CH2]CCC)[CH2]CCC
active: [1] 1.09 µM | [2] 1.86 µM | [3] 13.5 µM | [4] 1.64 µM | [5] 13.6 µM | [6] 1.56 µM | [7] 13.4 µM | [8] 1.82 µM

OCC(c1ccc(Cl)cc1)c1ccc(Cl)cc1
inactive: [1] | [4] | [5]
active: [2] 69.5 µM | [3] 80.1 µM | [6] 71.1 µM | [7] 86.8 µM | [8] 70.4 µM | [9] 85.2 µM

O=[N+]([O-])c1ccc(Cl)c([N+](=O)[O-])c1
active: [1] 20.2 µM | [2] 45.5 µM and 39.7 µM | [3] 75.5 µM | [4] 86.3 µM and 41.1 µM | [6] 71.9 µM and 42.9 µM | [7] 32.3 µM and 74.9 µM | [8] 44 µM and 44.4 µM
inactive: [3] | [5]

Cc1cccc(C)c1NC(=O)CN1CCCC1=O
not listed: [9]
inactive: all other assays above

CCOC(=O)OC1=C(c2cc(C)ccc2C)C(=O)NC12CCC(OC)CC2 (stereo unspecified)
active: [3] 46.1 µM | [5] 52.6 µM | [7] 26.3 µM | [9] 54.7 µM
inactive: all other assays above

NNCCO
inactive: [1]

CCN(CC)C(=O)C(Cl)=C(C)OP(=O)(OC)OC
inactive: all assays above

O=C(O)CC(O)(CC(=O)O)C(=O)O
not listed: [9]
inactive: all other assays above

CCC[CH2][Sn]([CH2]CCC)([CH2]CCC)[CH2]CCC
active: [1] 33.9 µM | [2] 30.1 µM | [4] 20.2 µM | [5] 29.6 µM | [6] 42.2 µM | [7] 44.3 µM | [8] 41 µM
inactive: [3]

O=[N+]([O-])c1ccc(Nc2ccccc2)cc1
inactive: [1] | [3] | [4] | [6] | [8]
active: [2] 32.5 µM | [3] 72.5 µM | [4] 61 µM | [5] 42.4 µM and 90.9 µM | [6] 82.4 µM | [7] 52.5 µM and 84.9 µM | [8] 66.3 µM

CCOc1ccc(N)cc1
inactive: all assays above

O=C(NC(=O)c1c(F)cccc1F)Nc1cc(Cl)c(OC(F)(F)C(F)C(F)(F)F)cc1Cl (stereo unspecified)
inactive: all assays above

CCOc1cc(C=O)ccc1O
inactive: all assays above

OC(Cc1ccccc1Cl)(Cn1[nH]cnc1=S)C1(Cl)CC1 (stereo unspecified)
inactive: [1]

[F][Sn]([c]1ccccc1)([c]1ccccc1)[c]1ccccc1
active: [1] 1.35 µM | [2] 1.6 µM | [3] 10.1 µM | [4] 13.3 µM | [5] 13.5 µM | [6] 3.96 µM | [7] 18.3 µM | [8] 13.2 µM | [9] 12 µM

CC(C)CC(C)(c1ccc(O)cc1)c1ccc(O)cc1
active: [1] 25.9 µM | [2] 23.7 µM and 75.4 µM | [3] 41.7 µM and 71.7 µM | [4] 57.9 µM and 73.5 µM | [5] 45.2 µM and 86.9 µM | [6] 18.6 µM and 46.2 µM | [7] 84.6 µM and 86.8 µM | [8] 71.2 µM and 81.4 µM | [9] 40.9 µM and 55 µM

C[CH2][Hg][S]c1ccccc1C(=O)O
inactive: [1] | [3]
active: [2] 32 µM and 18.4 µM | [3] 2.74 µM | [4] 46.1 µM and 6.74 µM | [5] 221 nM and 970 nM | [6] 41.7 µM and 5.78 µM | [7] 350 nM and 3 µM | [8] 46.1 µM and 7.05 µM | [9] 46.1 µM and 34.6 µM

CC(O)(CS(=O)(=O)c1ccc(F)cc1)C(=O)Nc1ccc(C#N)c(C(F)(F)F)c1 (stereo unspecified)
inactive: all assays above

N#CS
not listed: [9]
inactive: all other assays above

Brc1ccc(Br)cc1
inactive: all assays above

OC(c1ccc(Cl)cc1)(c1ccc(Cl)cc1)c1cccnc1
active: [1] 67.7 µM | [2] 46.1 µM | [3] 44.3 µM | [6] 60.5 µM | [7] 72.5 µM | [9] 70.9 µM
inactive: [4] | [5] | [8]

CCOP(=S)(OCC)O/N=C(\C#N)c1ccccc1
not listed: [4] | [8] | [9]
inactive: all other assays above

N#CCCC(Br)(C#N)CBr (stereo unspecified)
active: [5] 70.8 µM
not listed: [7] | [8]
inactive: all other assays above

CCC(C)(C#N)N=NC(C)(C#N)CC (stereo unspecified)
not listed: [5] | [9]
inactive: all other assays above

O=C(CCl)Nc1ccccc1
not listed: [8]
inactive: all other assays above

Clc1cc(C(Cl)(Cl)Cl)cnc1Cl
not listed: [6]
inactive: all other assays above

CC1(C)[C@H](/C=C2\CCSC2=O)[C@@H]1C(=O)OCc1coc(Cc2ccccc2)c1
active: [9] 69.3 µM
inactive: all other assays above

CCOC(=O)C(SP(=S)(OC)OC)c1ccccc1 (stereo unspecified)
not listed: [6]
inactive: all other assays above

CC(C)[C@H](C(=O)OC(C#N)c1cccc(Oc2ccccc2)c1)c1ccc(OC(F)F)cc1 (stereo partly specified)
inactive: all assays above

CCOP(=S)(OCC)OP(=S)(OCC)OCC
not listed: [8]
inactive: all other assays above

BrCc1ccc(Br)cc1
not listed: [5] | [6]
inactive: all other assays above

— PubChem BioAssay (EPA / NIEHS)
